PubChem BioAssay (NCI)
About 83,000 compounds went through this panel and 20% of them were active in at least one assay; those are over-represented in the sample as a whole.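 Method: cells in 96-well plates; compound added at one concentration; 48 h incubation; percent growth measured; values under 10 scored active.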 Activity calls are given as the source filed them.

What was measured:
Assay in all cases: NCI-60 one-dose screen, 48 h (100 = growth as untreated, 0 = no growth, -100 = all killed)
Conditions in all cases: 10 µM unless noted
SK-MEL-2 melanoma = test system: SK-MEL-2 melanoma
EKVX NSCLC = test system: EKVX NSCLC
SN12C renal = test system: SN12C renal
UO-31 renal = test system: UO-31 renal
TK-10 renal = test system: TK-10 renal
ACHN renal = test system: ACHN renal
CAKI-1 renal = test system: CAKI-1 renal
A498 renal = test system: A498 renal
CCRF-CEM leukemia = test system: CCRF-CEM leukemia
MOLT-4 leukemia = test system: MOLT-4 leukemia

Measured: growth

NS(=O)(=O)Oc1cccc(-c2nc3sccn3c2-c2ccccc2)c1
inactive: SK-MEL-2 melanoma 55.6% | EKVX NSCLC 66.7% | SN12C renal 53% | UO-31 renal 68.8% | TK-10 renal 87.9% | ACHN renal 75.1% | CAKI-1 renal 45.7% | CCRF-CEM leukemia 40.2% | MOLT-4 leukemia 31.1%
active: A498 renal 7.63%

O=C(/C=C\c1ccc(O)c(O)c1)c1ccccc1O
inactive: SK-MEL-2 melanoma 125% | EKVX NSCLC 73.3% | SN12C renal 71.9% | UO-31 renal 49.6% | TK-10 renal 88.7% | ACHN renal 78.3% | A498 renal 98.9% | CCRF-CEM leukemia 14.7% | MOLT-4 leukemia 49.1%
active: CAKI-1 renal 8.01%

C/C(=C(\c1ccc(OCCCN(C)C)cc1)c1ccc(OC(=O)Cc2ccccc2)cc1)c1ccc(Cl)cc1
inactive: SK-MEL-2 melanoma 92.7% | EKVX NSCLC 70.4% | SN12C renal 87.3% | UO-31 renal 62% | TK-10 renal 87.8% | ACHN renal 94.3% | CAKI-1 renal 83.7% | A498 renal 103% | CCRF-CEM leukemia 66.4% | MOLT-4 leukemia 48.7%

CS(=O)(=O)c1cccc(Nc2ncc3cc(-c4ccccc4Cl)ccc3n2)c1
active: SK-MEL-2 melanoma -25.6% | UO-31 renal -3.98% | ACHN renal 2.93% | CAKI-1 renal 9.3% | A498 renal 5.57% | CCRF-CEM leukemia 9.21% | MOLT-4 leukemia 5.83%
inactive: EKVX NSCLC 23.9% | SN12C renal 11% | TK-10 renal 19.5%

Oc1cccc2c1NCCC2
inactive: EKVX NSCLC 22.3% | SN12C renal 11.7% | TK-10 renal 23.3% | ACHN renal 11.4% | CAKI-1 renal 15.6% | A498 renal 19.6% | CCRF-CEM leukemia 18.6% | MOLT-4 leukemia 28%
active: SK-MEL-2 melanoma -14.9% | UO-31 renal 6.25%

Cc1nc2sc(C(=O)Nc3ccccc3)c(N)c2cc1C(O)c1ccccc1 (configuration not stated)
active: A498 renal -8.48% | CCRF-CEM leukemia 6.36%
inactive: SK-MEL-2 melanoma 54.8% | EKVX NSCLC 51.5% | SN12C renal 25.4% | UO-31 renal 45.7% | TK-10 renal 59.3% | ACHN renal 34.4% | CAKI-1 renal 24.8% | MOLT-4 leukemia 15.1%

C#CCOc1cccc(Nc2c(Cl)c(CCl)nc3ccc(Oc4ccccc4)cc23)c1
active: SN12C renal 5.93% | CCRF-CEM leukemia 9.4%
inactive: SK-MEL-2 melanoma 37.4% | EKVX NSCLC 76.5% | UO-31 renal 61.7% | TK-10 renal 76.5% | ACHN renal 63.5% | CAKI-1 renal 76.1% | A498 renal 99.7% | MOLT-4 leukemia 14%

O=C(/C=C/c1ccco1)Nc1ncc(Cc2ccc(F)cc2)s1
inactive: SK-MEL-2 melanoma 48.8% | EKVX NSCLC 29.1% | SN12C renal 28.5% | UO-31 renal 47.6% | TK-10 renal 62.3% | ACHN renal 40.2% | CAKI-1 renal 34.4% | A498 renal 19.3% | CCRF-CEM leukemia 21.9% | MOLT-4 leukemia 20.9%

CCOC(=O)c1cc(C(=O)c2cc(OC)cc(OC)c2)n2ccccc12
inactive: SK-MEL-2 melanoma 41.7% | EKVX NSCLC 73.7% | SN12C renal 66.9% | UO-31 renal 62% | TK-10 renal 55.9% | ACHN renal 48.6% | CAKI-1 renal 42.2% | A498 renal 28.8% | CCRF-CEM leukemia 34.6% | MOLT-4 leukemia 30.6%

Cc1c(N2CCCCC2)[nH]c2ccccc12
inactive: SK-MEL-2 melanoma 119% | EKVX NSCLC 117% | SN12C renal 98.4% | UO-31 renal 125% | TK-10 renal 121% | ACHN renal 115% | CAKI-1 renal 101% | A498 renal 123% | CCRF-CEM leukemia 55.1% | MOLT-4 leukemia 110%

O=C(/C=C/C12c3ccccc3C(c3ccccc31)C1C(=O)NC(=O)C12)c1cccs1 (configuration not stated)
active: CCRF-CEM leukemia 0.0532%
inactive: SK-MEL-2 melanoma 38.5% | EKVX NSCLC 50.3% | SN12C renal 36.4% | UO-31 renal 42.6% | TK-10 renal 48.7% | ACHN renal 45.8% | CAKI-1 renal 52.2% | A498 renal 46.9% | MOLT-4 leukemia 10.5%

COC(=O)[C@@H](Cc1c[nH]c2ccccc12)NC(=O)[C@H](Cc1ccccc1)NCc1ccncc1
inactive: SK-MEL-2 melanoma 77.7% | EKVX NSCLC 103% | SN12C renal 100% | UO-31 renal 71.9% | TK-10 renal 98.1% | ACHN renal 109% | CAKI-1 renal 91.9% | A498 renal 100% | CCRF-CEM leukemia 90.3% | MOLT-4 leukemia 92.5%

C=CC(=O)NCc1cccc(Nc2ncc(Br)c(NCCCNC(=O)C3CCC3)n2)c1
active: SK-MEL-2 melanoma -50% | EKVX NSCLC -27.1% | SN12C renal 1.99% | UO-31 renal -9.45% | TK-10 renal -17.4% | ACHN renal 7.42% | CAKI-1 renal -25.3% | A498 renal -59.5% | CCRF-CEM leukemia 1.57% | MOLT-4 leukemia -5.38%

CSc1nn2c(-c3cc4cc(Br)ccc4oc3=O)ccnc2c1C#N
inactive: SK-MEL-2 melanoma 104% | EKVX NSCLC 92.2% | SN12C renal 102% | UO-31 renal 89.8% | TK-10 renal 157% | ACHN renal 105% | CAKI-1 renal 92.9% | A498 renal 104% | CCRF-CEM leukemia 101% | MOLT-4 leukemia 104%

CCN(CC)CCN1C(=O)c2c(c(C)c3c(oc4cc(OC)ccc43)c2C)C1=O
active: UO-31 renal -43.7% | CCRF-CEM leukemia -10.9%
inactive: SK-MEL-2 melanoma 101% | EKVX NSCLC 93.5% | SN12C renal 32.2% | TK-10 renal 100% | ACHN renal 51% | CAKI-1 renal 78.2% | A498 renal 108% | MOLT-4 leukemia 61.1%

COc1cc2c(cc1OC)CC[N+](CCC[N+](C)(C)C)=C2
inactive: SK-MEL-2 melanoma 88.9% | EKVX NSCLC 100% | SN12C renal 98% | UO-31 renal 91.1% | TK-10 renal 80.5% | ACHN renal 104% | A498 renal 104% | CCRF-CEM leukemia 97.9%

CCN(CC)CCCNc1cc(OC)cc2cccnc12
inactive: SK-MEL-2 melanoma 109% | EKVX NSCLC 107% | SN12C renal 97.7% | UO-31 renal 91.6% | TK-10 renal 109% | ACHN renal 110% | A498 renal 81.5% | CCRF-CEM leukemia 114% | MOLT-4 leukemia 104%
